Experimental data from the supplement of paper PMC7411054.

Assays:
Settings in all cases: treatment time: 24 h
A549-ACTB-RAB5A [1] = assay: lowest phenotypically active concentration; higher = less potent
Summary of the method: (§1)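 Two criteria together defined phenotypic activity: deviation and reproducibility. Deviation meant ≥3 of 4 wells beyond the 95th percentile of Euclidean distances in solvent control wells, and reproducibility meant a median replicate Pearson correlation above the 95th percentile of non-replicates. Wells had been treated for 24 h at 0.3, 1, 3 or 9 µM in fifteen gene-edited A549, HepG2 and WPMY1 reporter lines before live imaging.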

A549-CANX-COX4 [2] = assay: as above
Summary of the method: as §1

A549-GM130-SQSTM1 [3] = assay: as above
Summary of the method: as §1

A549-TP53BP1-CLTA [4] = assay: as above
Summary of the method: as §1

A549-TUBA1B-RELA [5] = assay: as above
Summary of the method: as §1

HepG2-GM130-SQSTM1 [6] = assay: as above
Summary of the method: as §1

A549-ACTB-RAB5A [7] = assay: phenotypically active (imaging signature differs from DMSO and reproducible) at any of 0.3-9 uM (binary (1 = active, 0 = inactive)); higher = active
Summary of the method: as §1

A549-CANX-COX4 [8] = assay: as above
Summary of the method: as §1

A549-GM130-SQSTM1 [9] = assay: as above
Summary of the method: as §1

A549-TP53BP1-CLTA [10] = assay: as above
Summary of the method: as §1

A549-TUBA1B-RELA [11] = assay: as above
Summary of the method: as §1

HepG2-ACTB-RAB5A = assay: as above
Summary of the method: as §1

HepG2-CANX-COX4 = assay: as above
Summary of the method: as §1

HepG2-GM130-SQSTM1 [12] = assay: as above
Summary of the method: as §1

HepG2-TP53BP1-CLTA = assay: as above
Summary of the method: as §1

HepG2-TUBA1B-RELA = assay: as above
Summary of the method: as §1

WPMY1-CANX-COX4 = assay: as above
Summary of the method: as §1

WPMY1-GM130-SQSTM1 = assay: as above
Summary of the method: as §1

WPMY1-TP53BP1-CLTA = assay: as above
Summary of the method: as §1

WPMY1-TUBA1B-RELA = assay: as above
Summary of the method: as §1

Structure (SMILES)	lowest phenotypically active concentration (A549-ACTB-RAB5A [1]) [µM]	lowest phenotypically active concentration (A549-CANX-COX4 [2]) [µM]	lowest phenotypically active concentration (A549-GM130-SQSTM1 [3]) [µM]	lowest phenotypically active concentration (A549-TP53BP1-CLTA [4]) [µM]	lowest phenotypically active concentration (A549-TUBA1B-RELA [5]) [µM]	lowest phenotypically active concentration (HepG2-GM130-SQSTM1 [6]) [µM]	phenotypically active (A549-ACTB-RAB5A [7])	phenotypically active (A549-CANX-COX4 [8])	phenotypically active (A549-GM130-SQSTM1 [9])	phenotypically active (A549-TP53BP1-CLTA [10])	phenotypically active (A549-TUBA1B-RELA [11])	phenotypically active (HepG2-ACTB-RAB5A)	phenotypically active (HepG2-CANX-COX4)	phenotypically active (HepG2-GM130-SQSTM1 [12])	phenotypically active (HepG2-TP53BP1-CLTA)	phenotypically active (HepG2-TUBA1B-RELA)	phenotypically active (WPMY1-CANX-COX4)	phenotypically active (WPMY1-GM130-SQSTM1)	phenotypically active (WPMY1-TP53BP1-CLTA)	phenotypically active (WPMY1-TUBA1B-RELA)
COc1cc(C(=O)N2CCC(N3CCN(C)CC3)CC2)ccc1Nc1ncc2c(n1)N(C)c1ccccc1C(=O)N2C	3	3	3	9	3	1	1 (active)	1 (active)	1 (active)	1 (active)	1 (active)	1 (active)	1 (active)	1 (active)	1 (active)	1 (active)	1 (active)	1 (active)	1 (active)	1 (active)
Cc1cnc(NC(=O)Nc2cc(Br)c(C)cc2OC[C@@H]2CNCCO2)cn1	3	3	3	1	1	1	1 (active)	1 (active)	1 (active)	1 (active)	1 (active)	1 (active)	1 (active)	1 (active)	1 (active)	1 (active)	1 (active)	1 (active)	1 (active)	1 (active)
Cc1cc(Nc2nc(N[C@@H](C)c3ncc(F)cn3)ncc2Cl)n[nH]1	3	3	3	3	1	3	1 (active)	1 (active)	1 (active)	1 (active)	1 (active)	1 (active)	1 (active)	1 (active)	1 (active)	1 (active)	1 (active)	1 (active)	1 (active)	1 (active)
O=C(Cc1ccc(-c2ccc(OCCN3CCOCC3)cc2)cn1)NCc1ccccc1	≤ 0.3	≤ 0.3	≤ 0.3	≤ 0.3	≤ 0.3	≤ 0.3	1 (active)	1 (active)	1 (active)	1 (active)	1 (active)	1 (active)	1 (active)	1 (active)	1 (active)	1 (active)	1 (active)	1 (active)	1 (active)	1 (active)
CC(C)n1nc(-c2cc3cc(O)ccc3[nH]2)c2c(N)ncnc21	1	1	1	1	1	≤ 0.3	1 (active)	1 (active)	1 (active)	1 (active)	1 (active)	1 (active)	1 (active)	1 (active)	1 (active)	1 (active)	1 (active)	1 (active)	1 (active)	1 (active)
